{"source": "PubChem BioAssay (NCATS)", "note": "Results filed as inconclusive are left out. Where a call stands in place of a potency, no number is given. Calls of active or inactive are those of the source. The call rests on the fitted dose curve; in most records, active means well fitted inhibition curve with a large enough effect; inconclusive means small, poorly fitted or top-dose-only effect; inactive means flat fitted curve, though single readings scatter."}
{"test": "P-glycoprotein substrates identified in KB-8-5-11 adenocarcinoma cell line, qHTS therapeutic library screen (AID 1346987); further: nearly all actives have a fitted effect of over 65% in size", "conditions": "KB-8-5-11 (P-gp overexpressing) viability, CellTiter-Glo, 72 h; series mostly up to 44.5 µM", "procedure,_shortened": "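KB-8-5-11, a colchicine-selected P-gp-overexpressing KB-3-1 subline, was grown without colchicine for the assay. Cells were seeded at 500 cells/well, dosed in concentration-response and incubated 72 h at 37 degree C, 5% CO2. Viability was read by CellTiter-Glo luminescence.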"}
{"smiles": "COc1cc(C(=O)OC[C@H]2O[C@H](O[C@@]3(CO)O[C@@H](CO)[C@H](O)[C@H]3O)[C@H](O)[C@@H](O)[C@@H]2O)ccc1O", "Potency": "inactive"}
{"smiles": "CC(C)NCC1CCc2cc(CO)c([N+](=O)[O-])cc2N1", "note": "(stereo not given)", "Potency": "inactive"}
{"smiles": "C=C1C(OC(C)=O)C(=O)C2C(C)(C)C(OC(C)=O)CCC2(C)C1CC(OC(C)=O)/C(C)=C/COC(C)=O", "note": "(stereo not given)", "Potency": "inactive"}
{"smiles": "O=C1C[C@@H](c2ccc(O)cc2)Oc2cc(O)ccc21", "Potency": "inactive"}
{"smiles": "CC1(C)OC(=O)C(OCC2CC2)=C1c1ccc(S(C)(=O)=O)cc1", "Potency": "inactive"}
{"smiles": "CC1=C2C(=O)O[C@@H](c3ccoc3)[C@]2(C)CCC1", "Potency": "inactive"}
{"smiles": "Nc1c(N=Nc2ccc(-c3ccc(N=Nc4cc(S(=O)(=O)O)c5ccccc5c4N)cc3)cc2)cc(S(=O)(=O)O)c2ccccc12", "Potency": "inactive"}
{"smiles": "CCn1cc(C2=NOC(C(=O)Nc3c(C)n(C)n(-c4ccccc4)c3=O)C2)c(C)n1", "note": "(stereo not given)", "Potency": "inactive"}
{"smiles": "CC(=O)N(CC(C)C(=O)O)c1c(I)cc(I)c(N)c1I", "note": "(stereo not given)", "Potency": "inactive"}
{"smiles": "CCCn1cnc2c(NCc3ccccc3)nc(N[C@H](CC)CO)nc21", "Potency": "inactive"}
{"smiles": "CNC(=O)[C@H]1O[C@@H](n2cnc3c(NCc4ccc(N)c(I)c4)ncnc32)[C@H](O)[C@@H]1O", "outcome": "inactive [at 9.29 µM]"}
{"smiles": "O=C(NC[C@H](O)CN1CCc2ccccc2C1)c1cc(NC2COC2)ncn1", "Potency": "inactive"}
{"smiles": "CC(C)CC(=O)O[C@@H]1OC=C(CO[C@@H]2O[C@H](CO[C@@H]3O[C@H](CO)[C@@H](O)[C@H](O)[C@H]3O)[C@@H](O)[C@H](O)[C@H]2O)[C@H]2C[C@H](O)[C@@H](CO)[C@@H]12", "Potency": "inactive"}
{"smiles": "O=C(NCc1ccc(OC(F)(F)F)cc1)C1c2ccccc2C(=O)N1C1CCOCC1", "note": "(stereo not given)", "Potency": "inactive"}
{"smiles": "O=c1ccn(C2OC(CO)C(O)C2O)c(=O)[nH]1", "note": "(stereo not given)", "Potency": "inactive"}
{"smiles": "COc1cc(NC(=O)c2ccccn2)ccc1Cl", "Potency": "inactive"}
{"smiles": "COC1CC(=O)CCC(C)OC(=O)CC1O", "note": "(stereo not given)", "Potency": "inactive"}
{"smiles": "C[C@@H]1C(=O)O[C@H]2CC34[C@H]5C[C@@H](C(C)(C)C)C36[C@@H](OC(=O)[C@@H]6O)O[C@@]4(C(=O)O5)[C@]21O", "note": "(stereo not given in full)", "Potency": "inactive"}
{"smiles": "COc1cc(C2Oc3c(OC)cc(CCCO[C@@H]4O[C@H](CO)[C@@H](O)[C@H](O)[C@H]4O)cc3C2CO)ccc1O", "note": "(stereo not given in full)", "Potency": "inactive"}
{"smiles": "CC(C(=O)O)C1CCC2(C)C3C(=O)C=C4C(CCC(=O)C4(C)C)C3(C)CCC12C", "note": "(stereo not given)", "Potency": "inactive"}
{"smiles": "O=C(c1ccc(F)cc1)C1CCN(CCn2c(=O)nc3n(c2=O)CCCC3)CC1", "Potency": "inactive"}
{"smiles": "COc1c(C)c2c(c(O)c1C/C=C(\\C)CC/C=C(\\C)CCC(=O)O)C(=O)OC2", "Potency": "inactive"}
{"smiles": "COc1cc(C(O)C(CO)Oc2ccc(CCCO[C@@H]3O[C@@H](C)[C@H](O)[C@@H](O)[C@H]3O)cc2OC)ccc1O", "note": "(stereo not given in full)", "Potency": "inactive"}
{"smiles": "CC[C@H](/C=C/[C@@H](C)[C@H]1CC[C@H]2[C@@H]3CC=C4C[C@@H](O)CC[C@]4(C)[C@H]3CC[C@]12C)C(C)C", "activity change, negative = cytotoxicity": "0.93% [at 5.11 µM] (inactive)"}
{"smiles": "CCOC(=O)O[C@]1(C(=O)COC(=O)CC)CC[C@H]2[C@@H]3CCC4=CC(=O)C=C[C@]4(C)[C@H]3[C@@H](O)C[C@@]21C", "Potency": "inactive"}
{"smiles": "CC(=O)Oc1cc2c(s1)CCN([C@H](C(=O)C1CC1)c1ccccc1F)C2", "Potency": "inactive"}
{"smiles": "Cc1cc(N2CCCCC2)nc2ccccc12", "Potency": "inactive"}
{"smiles": "O=C(NCC(=O)N1CC[C@H](NC2CCC(O)(c3ccc(-c4ncccn4)cn3)CC2)C1)c1cccc(C(F)(F)F)c1", "note": "(stereo not given in full)", "Potency": "inactive"}
{"smiles": "C[C@]12CCC[C@](C)(C(=O)O)C1CCC13C=C(CO)C(CCC12)C3", "note": "(stereo not given in full)", "Potency": "inactive"}
{"smiles": "COC(=O)[C@]12C(=O)C(C)=C(O)[C@@]1(C)C(C)=CC1[C@@]34CC[C@@H](OC(C)=O)C(C)(C)C3[C@H](C[C@]12C)OC4=O", "note": "(stereo not given in full)", "Potency": "inactive"}
{"smiles": "O=S(=O)(NC1CCNCC1)c1cc(S(=O)(=O)c2ccccc2)ccc1C(F)(F)F", "Potency": "inactive"}
{"smiles": "C=CCc1ccc(O[C@@H]2O[C@H](CO[C@@H]3O[C@H](CO)[C@@H](O)[C@H](O)[C@H]3O)[C@@H](O)[C@H](O)[C@H]2O)c(O)c1", "Potency": "inactive"}
{"smiles": "COC1CCCC/C(C)=C/C2C=C(C)C(C)C3C(CC(C)C)NC(=O)C23C(=O)C1", "note": "(stereo not given)", "Potency": "inactive"}
{"smiles": "CC(O)(CC(=O)O)CC(=O)O[C@@H]1[C@@H](O)[C@H](OCCc2ccccc2)O[C@H](CO)[C@H]1O", "note": "(stereo not given in full)", "Potency": "inactive"}
{"smiles": "OC[C@H]1O[C@@H](Oc2cc(O)cc(/C=C/c3ccc(O)cc3)c2)[C@H](O)[C@@H](O)[C@@H]1O", "Potency": "inactive"}
